Measured values as given in PubChem BioAssay AID1159580 (chemical genetic matrix, 2015).
Out of some 5,500 compounds screened, about 2,000 (36%) were called active. Not shown: some 18% with an inconclusive outcome. Cut-off read from the data, not from the text of the source: active = normalized growth mostly below about 0.91 (no sharp cut-off); inconclusive = no clear call, values can overlap the other calls; inactive = mostly above about 0.92. This is one part of the list.

Test: chemical genetic growth profiling, strain panel (AID 1159580);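 note: tested at 20 µM; growth read once vehicle control cultures reached saturation at 30 °C; 1 = growth at the plate median or of vehicle wells; lower values mean less growth of the strain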
Conditions: S. cerevisiae deletion strains, growth OD
[1] = locus YHR030C, strain SLT2, hits give low values
[2] = locus YHR079C, strain IRE1, hits give low values
[3] = locus YJL095W, strain BCK1, hits give low values
[4] = locus YJR066W, strain TOR1, hits give low values
[5] = locus YLR113W, strain HOG1, hits give low values
[6] = locus YNL183C, strain NPR1, hits give low values
[7] = locus YOR231W, strain MKK1, hits give low values
[8] = locus YPL256C, strain CLN2, hits give low values

Measured: normalized growth

CCCCCCCCCCOc1cc2c(=O)c(C(=O)OCC)c[nH]c2cc1OCC
inactive: [1] 1 | [2] 0.989 | [3] 0.978 | [4] 0.962 | [5] 0.942 | [6] 0.971 | [7] 0.977 | [8] 0.993

CCCCC(=O)Oc1ccccc1C(=O)O
inactive: locus YAL021C, strain ccr4, hits give low values 0.989 | locus YAL026C, strain drs2, hits give low values 0.991 | locus YAL030W, strain snc1, hits give low values 0.989 | locus YBL061C, strain skt5, hits give low values 0.982 | locus YBR009C, strain hhf1, hits give low values 0.988 | locus YBR023C, strain chs3, hits give low values 0.993 | locus YBR171W, strain sec66, hits give low values 0.952 | locus YBR231C, strain swc5, hits give low values 0.989 | locus YBR279W, strain paf1, hits give low values 1 | locus YCL011C, strain gbp2, hits give low values 0.979 | locus YCL016C, strain dcc1, hits give low values 0.971 | locus YCL061C, strain MRC1, hits give low values 0.986 | locus YCL069W, strain vba3, hits give low values 0.996 | locus YCR088W, strain abp1, hits give low values 0.976 | locus YDL005C, strain med2, hits give low values 0.938 | locus YDL040C, strain nat1, hits give low values 0.989 | locus YDR001C, strain nth1, hits give low values 0.971 | locus YDR069C, strain doa4, hits give low values 0.986 | locus YDR137W, strain rgp1, hits give low values 0.963 | locus YDR159W, strain sac3, hits give low values 0.953 | locus YDR195W, strain ref2 0.981 | locus YDR297W, strain sur2, hits give low values 0.988 | locus YDR334W, strain swr1, hits give low values 0.994 | locus YDR335W, strain msn5, hits give low values 0.98 | locus YDR392W, strain spt3, hits give low values 0.997 | locus YEL003W, strain gim4, hits give low values 0.983 | locus YEL037C, strain rad23, hits give low values 0.984 | locus YEL061C, strain CIN8 (second series), hits give low values 0.982 | locus YER015W, strain faa2, hits give low values 0.991 | locus YER016W, strain bim1, hits give low values 0.977 | locus YER111C, strain swi4, hits give low values 0.938 | locus YER155C, strain BEM2 (second series), hits give low values 0.964 | locus YFR010W, strain ubp6, hits give low values 1 | locus YGL167C, strain pmr1, hits give low values 0.957 | locus YGL173C, strain kem1, hits give low values 0.981 | locus YGL227W, strain vid30, hits give low values 0.965 | locus YGL240W, strain doc1, hits give low values 0.971 | locus YGL253W, strain hxk2, hits give low values 0.989 | locus YHR013C, strain ard1, hits give low values 0.938 | locus YHR027C, strain rpn1, hits give low values 0.964 | [1] 0.974 | [2] 0.988 | locus YHR142W, strain chs7, hits give low values 0.962 | locus YJL092W, strain hpr5, hits give low values 0.971 | locus YJL095W, strain BCK1 (second series), hits give low values 0.955 | [3] 0.989 | locus YJL115W, strain asf1, hits give low values 0.971 | locus YJL129C, strain trk1, hits give low values 0.946 | locus YJL154C, strain vps35, hits give low values 0.964 | locus YJL164C, strain tpk1, hits give low values 0.981 | locus YJL166W, strain qcr8, hits give low values 0.984 | [4] 0.935 | locus YKL160W, strain elf1, hits give low values 0.962 | locus YKR026C, strain gcn3, hits give low values 0.986 | locus YKR091W, strain srl3, hits give low values 0.971 | locus YLL001W, strain dnm1, hits give low values 0.985 | locus YLL026W, hits give low values 0.983 | locus YLL041C, strain sdh2, hits give low values 0.986 | locus YLR027C, strain aat2, hits give low values 0.973 | [5] 0.944 | locus YLR221C, strain rsa3, hits give low values 1.01 | locus YLR258W, strain gsy2, hits give low values 0.983 | locus YLR262C, strain YPT6 (second series), hits give low values 0.973 | locus YLR320W, strain mms22, hits give low values 0.996 | locus YLR342W, strain FKS1, hits give low values 0.979 | locus YLR357W, strain rsc2, hits give low values 0.96 | locus YLR370C, strain arc18, hits give low values 0.971 | locus YLR384C, strain iki3, hits give low values 0.956 | locus YML120C, strain ndi1, hits give low values 0.994 | locus YMR058W, strain fet3, hits give low values 0.979 | locus YMR125W, strain sto1, hits give low values 0.959 | locus YMR129W, hits give low values 0.98 | locus YMR205C, strain PFK2, hits give low values 0.981 | locus YMR231W, strain pep5, hits give low values 0.967 | locus YNL071W, strain lat1, hits give low values 1 | [6] 0.936 | locus YNL209W, strain ssb2, hits give low values 0.974 | locus YNL248C, strain rpa49, hits give low values 0.959 | locus YNL322C, strain KRE1 (second series), hits give low values 0.944 | locus YNR049C, strain mso1, hits give low values 0.988 | locus YOR001W, strain rrp6, hits give low values 1.01 | locus YOR070C, strain gyp1, hits give low values 0.972 | locus YOR080W, strain dia2, hits give low values 0.956 | locus YOR083W, strain WHI5, hits give low values 0.927 | locus YOR106W, strain vam3, hits give low values 0.972 | [7] 0.966 | locus YOR265W, strain rbl2, hits give low values 0.99 | locus YOR270C, strain vph1, hits give low values 0.96 | locus YOR290C, strain snf2, hits give low values 0.971 | locus YPL051W, strain arl3, hits give low values 0.994 | locus YPL078C, strain atp4, hits give low values 0.977 | locus YPL106C, strain sse1, hits give low values 0.953 | locus YPL240C, strain hsp82, hits give low values 0.976 | [8] 0.953

CCCC[C@@H](CC)COC(=O)c1ccccc1O
inactive: [1] 0.979 | [2] 0.99 | [3] 1.02 | [4] 0.938 | [5] 0.974 | [6] 0.958 | [7] 0.984 | [8] 0.994
